Bioassay records deposited in PubChem BioAssay by National Center for Advancing Translational Sciences (NCATS).
IL-1B inflam inh – blocks inflammasome-driven IL-1 beta release; THP-1 LPS/ATP IL-1B secretion, AlphaLISA, 16 h; active compounds read low; activity change, % at 57.5 µM; 360,000 tested, 4.7% active; AID 743279; in the data active = activity change below about -50%; inconclusive = mostly about -30% to -49%; also: % is scaled to controls: 0 for no effect and ±100 for the full control effect
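THP-1 cells pretreated 1 hr with compounds (up to 57.5 uM final), then stimulated with LPS (250 ng/mL final) plus ATP (1.25 mM final); secreted IL-1B measured by AlphaLISA after 16 hr, decreased signal indicating inhibition.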
SW480 rereplic – inducers of DNA re-replication in SW480 colon cancer cells. 340,000 tested, 1.8% active. SW480 DNA re-replication, Hoechst DNA content imaging, 48 h. AID 624297. Potency, µM (top dose mostly 46.1 µM), for inactives: at the top dose re-replication activation, most hits filed as activators; also: potency is read from the fitted curve at half-maximal effect; % of control where 0% means no effect; nearly all actives have a fitted effect of over 55% in size
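SW480 cells exposed to compounds for 48 hr at 37 C, 5% CO2, then Hoechst-stained 40 min. Nuclear DNA content imaged by fluorescence scanning (405 nm excitation, 500-530 nm emission); re-replication scored as increased high-intensity nuclei.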
DT40 TDP1 no CPT – qHTS for Inhibitors of human tyrosyl-DNA phosphodiesterase 1 (TDP1): qHTS in cells in absence of CPT. DT40 Tdp1-/- hTDP1 cells, no CPT, ATP luminescence, 48 h. Potency, µM (series often up to 46.2 µM), inactives show top-dose activity change, negative = growth inhibition, most hits filed as inhibitors. 420,000 tested, 15% active; also: potency is read from the fitted curve at half-maximal effect; % is scaled to controls: 0 for no effect and ±100 for the full control effect; nearly all actives have a fitted effect of over 55% in size
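Compound effects on proliferation are scored in DT40 Tdp1-/-;hTDP1 cells in the absence of CPT. ATP levels (CellTiter-Glo luminescence) are recorded after a ≥48 hr, 37 °C incubation.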
MCF10A rerep – inducers of DNA re-replication in MCF 10A breast cells. 350,000 tested, 2.9% active. AID 624296. Potency, µM (top dose mostly 46.1 µM), for the others: top-dose activity, positive = re-replication, actives largely listed as activators. MCF 10A DNA re-replication, Hoechst nuclear intensity, 48 h; also: potency is read from the fitted curve at half-maximal effect; % of control where 0% means no effect; nearly all actives have a fitted effect of over 50% in size
DT40 TDP1 CPT – growth inhibition of DT40 Tdp1-/-;hTDP1 cells with camptothecin (screen for TDP1 inhibitors); Potency, µM (doses to about 46.2 µM), for inactives: at the highest dose activity change, negative = growth inhibition, usual class: inhibitors; chicken DT40 Tdp1-/-;hTDP1 cells + 20 nM CPT, ATP luminescence, 48 h; AID 686979; 420,000 tested, 12% active; also: potency is read from the fitted curve at half-maximal effect; % is scaled to controls: 0 for no effect and ±100 for the full control effect; nearly all actives have a fitted effect of over 55% in size
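Chicken DT40 Tdp1-/- cells complemented with human TDP1, 400 cells/well, exposed to compounds plus 20 nM camptothecin for at least 48 h at 37 C; viability read as ATP content by CellTiter-Glo luminescence.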
BCR signal inh – inhibitors of chronic active B-cell receptor signaling | ABC-DLBCL IkBa-CBG/CBR reporter, luminescence ratio, 4 h | Potency, µM (highest dose often 46.1 µM), inactives show at the highest dose activity change, negative = inhibition, hits mostly inhibitors | 340,000 tested, 0.05% active; active = well fitted inhibition curve with a large enough effect in the signal ratio, with a control signal flat, not every such curve was filed as active; inconclusive = small, poorly fitted or top-dose-only effect, or effect the other way, or a change in a side signal; the % refers to the signal ratio;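 also: potency is read from the fitted curve at half-maximal effect; plate controls were basal doxycycline-induced cells for no effect and cells given 10 µM MG132 for full effect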
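Cell line TMD8 (human ABC DLBCL), stably expressing tet-inducible CBG68-IkBa fusion and CBR; IMDM/0.5% FBS; cpd up to 46 uM; dox induction, 4 h, 37C/5% CO2; dual luminescence; green/red ratio; MG132 control.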
Numbers without * were called inactive; ? = inconclusive; nt = no result given. Shown are actives, neighbours in structure and some others; about 19% of the full set was active somewhere. Unless noted, calls follow the shape of the dose curve; as a rule, active = well fitted curve in the direction sought with a large enough effect; inconclusive = small, poorly fitted or top-dose-only effect, or another doubt; inactive = no such curve, though single readings can be large; an effect the other way counts as inactive or inconclusive.

SMILES	IL-1B inflam inh	SW480 rereplic	DT40 TDP1 no CPT	MCF10A rerep	DT40 TDP1 CPT	BCR signal inh
Nc1sc(Cc2ccccc2)cc1C(=O)c1c(-c2ccccc2)[nH]c2ccccc12	-12	nt	4.6µM*	nt	3.7µM*	nt
CCc1ccc2nc(N(CCN(C)C)C(=O)c3ccc4ncsc4c3)sc2c1	-76*	-2%	-26%	?	0%	-15%
COc1cc(/C=N/NC(=O)c2cccc(NC(=O)c3ccccc3)c2)ccc1O	?	-5%	?	1%	-11%	?
COc1cccc(/C=N/NC(=S)NC2CC3CCC2C3)c1OC (stereo not given)	8	-16%	21µM*	0%	?	?
O=C(CN1C=NS(=O)(=O)c2ccccc21)Nc1ccc(F)cc1	nt	nt	-15%	nt	-2%	?
O=[N+]([O-])/C=C/c1c(OCc2ccccc2)ccc2ccccc12	nt	nt	nt	nt	nt	9%
CC(C)(C)n1nnnc1CN1CCN(C(c2ccccc2)c2ccccc2)CC1	-55*	-3%	18µM*	3%	?	?
Cc1cc(C)nc(NC(=O)c2c(F)c(F)c(F)c(C(=O)Nc3cc(C)cc(C)n3)c2F)c1	-69*	?	16µM*	8.2µM*	?	nt
O=C(NCC(=O)N1CCN(C/C=C/c2ccccc2)CC1)c1ccc(Br)cc1	-1	-21%	8.2µM*	-5%	16µM*	-4%
Cc1c(NC(=O)c2ccc3c(c2)C(=O)N(CC2CCCO2)C3=O)cccc1C(=O)O (stereo not given)	12	4.1µM*	-1%	-1%	2%	2%
COc1ccc(S(=O)(=O)N2CCCCC2)cc1NC(=O)c1cccs1	11	-7%	4%	17%	-21%	0%
OC[C@@H]1CN(Cc2ccc(-c3ccccc3)cc2)C[C@H](n2cnc3c(NCc4ccco4)ncnc32)O1	-24	nt	9.2µM*	nt	9.2µM*	nt
Cc1ncc(C[n+]2csc(CCOP(=O)(O)OP(=O)(O)O)c2C)c(N)n1	nt	3%	7%	0%	-8%	nt
COc1ccc(OC)c2c1C(=O)c1ccccc1C2=O	-16	2%	-29%	11%	-9%	-5%
Cc1ccc2c(c1)C1CN(C)CCC1N2S(=O)(=O)c1ccc(C(C)C)cc1 (stereo not given)	-7	16%	?	7%	?	0%
COc1ccc(C)cc1NC(=O)C1CCN(S(C)(=O)=O)CC1	0	?	5%	-3%	6%	-1%
O=C(Nc1ccc(-n2cccn2)cc1)C1CCCCN1Cc1cccc2c1OCO2 (stereo not given)	28	?	4.6µM*	3.7µM*	6.5µM*	?
O=C(NCc1ccccc1)C1=C[C@H](c2csc3ccccc23)C[C@H](OCc2ccc(CO)cc2)O1	-52*	1%	?	?	?	1%
Cc1ccc(CSCC(=O)N(C)CC(=O)Nc2ccccc2Cl)cc1	1	-297%	?	1%	-7%	0%
O=C(Nc1cnccn1)C1c2ccccc2Oc2ccccc21	-5	-2%	-1%	-24%	-7%	-1%
CS(=O)(=O)c1ccc(C(=O)OCC(=O)N2CCCc3ccccc32)cc1	-3	?	3%	1%	0%	-3%
COCCN(C(=O)C1CC(=O)N(Cc2ccccc2)C1)c1nc(-c2ccc([N+](=O)[O-])cc2)cs1 (stereo not given)	-16	-3%	21µM*	24%	16µM*	-3%
